Screening results from PubChem.
Hits are enriched below; roughly 5% of the tested compounds scored in any of these assays.
CHT block: inhibitors of human choline transporter CHT. 310,000 tested, 0.86% active. B-score at 10 µM. Q9GZV3. AID 488975. CHT-expressing cells, membrane potential dye, choline response; stronger effect = lower value;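 active means B-score over 3 SD under the library average, and starting fluorescence ratio not unusually high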;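 further: choline stimulus applied at its EC90 after an EC20 pre-addition; B-score computed on integrated fluorescence ratio after choline addition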
ALR inh: human ALR oxidase inhibition via reduced H2O2 | purified ALR, DTT oxidation, H2O2 HRP-luminol luminescence | AID 485317 | inhibition, % (no concentration beside the values) | P55789 | 290,000 tested, 3.8% active;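 active means mean replicate inhibition above about 79%, with every replicate also reaching it, limit read from the data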
CHT PAM: human CHT allosteric activation; Q9GZV3; CHT-expressing cells, membrane potential dye, choline EC20; stronger effect = higher value; LV-AA mutant CHT in HEK293 cells; B-score at 10 µM; 310,000 tested, 0.49% active;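 active means initial fluorescence not abnormally high and integrated response B-score, plate-corrected, over 3 SD above library mean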
PREPL inhibitor: inhibits the human prolyl oligopeptidase-like enzyme. inhibition, % at 5.96 µM. AID 2751. recombinant PREPL, fluorescence polarization activity-based probe. 320,000 tested, 0.68% active; in the data active means inhibition above about 43%;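 further: 0% = enzyme with DMSO and 100% = wells lacking enzyme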
Target sequence (Q4J6C6 whole entry, looked up): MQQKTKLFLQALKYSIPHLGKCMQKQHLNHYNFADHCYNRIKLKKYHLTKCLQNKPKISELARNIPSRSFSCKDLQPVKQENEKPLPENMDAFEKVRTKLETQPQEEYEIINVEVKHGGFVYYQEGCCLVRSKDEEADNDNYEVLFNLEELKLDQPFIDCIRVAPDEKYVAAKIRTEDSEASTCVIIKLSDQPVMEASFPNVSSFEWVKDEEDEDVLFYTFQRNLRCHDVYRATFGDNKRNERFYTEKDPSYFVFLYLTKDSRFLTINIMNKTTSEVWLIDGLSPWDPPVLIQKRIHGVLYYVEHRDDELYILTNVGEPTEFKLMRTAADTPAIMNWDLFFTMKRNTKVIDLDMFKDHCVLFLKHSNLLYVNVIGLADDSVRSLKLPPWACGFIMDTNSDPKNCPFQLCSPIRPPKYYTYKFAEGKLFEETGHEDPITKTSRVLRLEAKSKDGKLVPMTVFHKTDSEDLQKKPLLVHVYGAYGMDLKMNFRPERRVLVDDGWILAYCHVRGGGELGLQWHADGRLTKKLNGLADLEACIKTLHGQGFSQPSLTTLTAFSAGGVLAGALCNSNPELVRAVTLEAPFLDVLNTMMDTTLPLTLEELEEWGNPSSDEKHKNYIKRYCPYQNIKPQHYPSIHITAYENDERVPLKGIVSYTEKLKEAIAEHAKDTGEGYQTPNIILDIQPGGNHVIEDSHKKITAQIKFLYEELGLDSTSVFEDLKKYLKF
AI-2 QS modul: modulators of Vibrio harveyi AI-2 quorum sensing system; AID 2094; 300,000 tested, 0.4% active; activity change, % at 7.5 µM; Vibrio harveyi JMH597 AI-2 luminescence/OD600 ratio, 9 h; stronger effect = lower value; strain lacks LuxN and CqsS sensors; 0 = neutral-control median; in the data active means activity change below about -75%, passing the limit was not always enough;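 further: luminescence divided by OD600 gain over 9 h not by final OD600 alone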
* = called active by the depositor; i = inactive; x = no result given.

SMILES	CHT block	ALR inh	CHT PAM	PREPL inhibitor	AI-2 QS modul
Brc1ccc(-c2ncc3ccccn23)cc1	i	89*	i	-46	2
Cc1nn(-c2ccccc2)c(C)c1-c1cc(C(=O)N/N=C/c2ccc(O)cc2)[nH]n1	i	97*	i	12	15
CC(C)CC(NC(=O)c1ccccc1)C(=O)OCC(=O)Nc1ccc(Br)cn1 (stereo not given)	i	99*	i	1	37
COc1cccc(NC(=O)CCC(=O)N2CC(C)Oc3ccc(C)cc32)c1 (stereo not given)	i	-3	i	14	20
O=C(Nc1ccccc1)c1cccc(C(=O)Nc2ccccc2)n1	i	2	i	3	9
Cn1c(=O)c(=O)n(C)c2cc(N3CCOCC3)c(NS(=O)(=O)c3ccc([N+](=O)[O-])cc3)cc21	i	-4	i	20	11
Cc1ccc(S(=O)(=O)N2CCN(C(=O)CCC(=O)Nc3ccc(F)cc3F)CC2)cc1	x	x	x	9	x
Cc1cc2c(cc1C)NC(c1cccnc1)C1=C(CC(C)(C)CC1=O)N2 (stereo not given)	i	94*	i	6	31
S=c1[nH]ncn1/N=C/c1ccccc1	i	98*	i	4	12
O=C(NCc1ccc(Cl)cc1)c1ccc(CNc2c(N3CCOCC3)c(=O)c2=O)cc1	i	x	i	11	13
C/C(=N\NC(=O)c1c(C)nc2ccccn12)c1ccc(N2CCOCC2)cc1	i	87*	i	8	10
C=CCn1c(-c2ccc(Cl)cc2)c[nH]c1=S	i	97*	i	-3	6
CN(C)c1ccc(CNS(=O)(=O)c2ccc3c(c2)NC(=O)CS3)cc1	i	99*	i	5	35
Cc1nn(-c2ccccc2)c(C)c1/C=N/n1c(-c2ccccc2Br)n[nH]c1=S	i	96*	i	1	17
Cc1sc2nc(CSC(C)C(=O)Nc3ccccn3)[nH]c(=O)c2c1C (stereo not given)	x	3	x	8	x
O=C(N/N=C/c1ccccc1)c1ccco1	i	14	i	15	7
Cc1ccc(NC(=O)CN(C)C(=O)COC(=O)CNS(=O)(=O)c2ccc(F)c(F)c2F)cc1	i	x	i	4	16
O=C(C1CC1)N1CCN(c2ccc(O)cc2)CC1	i	99*	i	12	x
Fc1cnc(Cl)nc1N1CCN(c2ccccc2)CC1	i	99*	i	5	-2
C#CCOCCOCCOCCNc1nc(N2CCN(C(=O)[C@H](CCCCN)n3cc(C(N)CO)nn3)CC2)nc(N2CCN(C(=O)[C@H](CCC(=O)O)n3cc(C(N)CC(C)C)nn3)CC2)n1 (stereo not given in full)	x	x	x	x	24
O=c1[nH]c(=O)n(Cc2ccco2)c2c1C(C(F)(F)F)(C(F)(F)F)N=C(CCc1ccccc1)N2	i	x	i	2	13
CCc1ccccc1NC(=O)CSc1nnc([C@@H](N)Cc2ccccc2)o1	i	-6	i	-12	x
O=C(CCN1CCOCC1)N1CCCC(Nc2ccc(F)cc2)C1 (stereo not given)	i	55	i	2	18
CCCCOC(=O)Oc1ccc2c(=O)c(Oc3cccc(C)c3)coc2c1	i	35	i	41	-77*
C=CCOc1cccc(/C=C/c2nc3ccccc3c(=O)[nH]2)c1	i	x	i	-12	5
SMILES	CHT block	ALR inh	CHT PAM	PREPL inhibitor	AI-2 QS modul
COc1cc2c(=O)n(CCCN3CCOCC3)c(=S)[nH]c2c(OC)c1OC	i	95*	i	17	27
Cc1ccc(-c2cc(C(=O)O)c3sc(N4CCCCC4)nc3n2)cc1	i	98*	i	-13	17
CCOC(=O)c1c(N2C(=O)Nc3ccccc3N2O)sc2c1CCCCC2	i	95*	i	5	19
Cc1cccc(C)c1NC(=O)CN1C(=O)CCSc2ccc(S(=O)(=O)N3CCCC3)cc21	i	-5	i	2	21
COc1ccc(N2Nc3n[nH]c(N)c3N2)cc1	i	99*	i	2	11
CN(C)S(=O)(=O)n1cc(/C=C(\NC(=O)c2ccccc2F)C(=O)NCCCn2ccnc2)c2ccccc21	x	x	x	x	-8
COc1ccc(NC(=O)COc2ccc(N(C)S(=O)(=O)c3ccc(Cl)cc3)cc2)cc1OC	i	x	i	15	16
CN(C)c1ccc(C2Nc3ccccc3C(=O)N2CCCN2CCOCC2)cc1 (stereo not given)	i	99*	i	21	13
Cc1ccc(S(=O)(=O)Nc2cc(C)c(O)c(S(=O)(=O)c3ccc(C)cc3)c2)cc1	i	21	i	-1	10
Cc1cc(N)ccc1NC(=O)c1ccccc1	i	98*	i	9	16
